# Results taken from PubChem BioAssay AID588342 (National Center for Advancing Translational Sciences (NCATS), 2011).
# In all, about 360,000 compounds went through this assay and about 25,000 (6.9%) were called active. Where a call stands in place of a potency, no number is given. Another 9% or so got no clear call; they are omitted. Calls follow the shape of the dose curve; as a rule, active = well fitted inhibition curve with a large enough effect; inconclusive = small, poorly fitted or top-dose-only effect; inactive = flat fitted curve, though single readings scatter. The sample as a whole holds a higher share of actives than the screen did.
# Molecular target: Luciferin 4-monooxygenase (Photinus pyralis) (UniProt P08659)
# Sequence (P08659 whole entry, looked up): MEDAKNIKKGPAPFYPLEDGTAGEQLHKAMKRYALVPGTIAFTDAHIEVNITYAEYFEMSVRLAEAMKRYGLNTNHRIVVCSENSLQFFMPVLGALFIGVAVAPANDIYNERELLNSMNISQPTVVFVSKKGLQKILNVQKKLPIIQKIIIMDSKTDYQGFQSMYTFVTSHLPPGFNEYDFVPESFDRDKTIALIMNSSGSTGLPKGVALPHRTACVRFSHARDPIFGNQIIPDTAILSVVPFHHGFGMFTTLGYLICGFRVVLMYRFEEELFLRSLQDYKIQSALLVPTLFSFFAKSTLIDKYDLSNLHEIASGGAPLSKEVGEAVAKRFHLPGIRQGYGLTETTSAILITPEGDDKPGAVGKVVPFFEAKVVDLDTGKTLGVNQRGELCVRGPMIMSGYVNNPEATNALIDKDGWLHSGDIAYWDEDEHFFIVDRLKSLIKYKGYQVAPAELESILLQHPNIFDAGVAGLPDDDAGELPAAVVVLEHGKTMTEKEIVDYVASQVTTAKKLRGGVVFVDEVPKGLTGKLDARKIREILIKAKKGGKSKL
# Assay: qHTS profiling assay for firefly luciferase inhibitor/activator using purifed enzyme and Km concentrations of substrates (counterscreen for miR-21 project); also: nearly all actives have a fitted effect of over 55% in size
# Settings: purified FLuc, luminescence inhibition; series mostly up to 57.5 µM
# Outline: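 Biochemical qHTS of compounds, final roughly 60 µM downward over six points, against 10 nM purified firefly luciferase using Km concentrations of substrates (10 uM D-luciferin, 10 uM ATP) in Tris acetate pH 7.5 buffer; luminescence output.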
# Potency is read from the fitted curve at half-maximal effect.
row,Compound,Potency
1,Cc1nc2ccccc2c(=O)n1-c1ccc(NS(=O)(=O)c2ccc(F)cc2F)cc1,inactive
2,O=C(N/N=C/c1ccc2c(c1)OCO2)c1ccc(Cn2cc([N+](=O)[O-])cn2)o1,6.75 µM (active)
3,COCCn1c(C)cc(C(=O)CSc2nnc(C3CC3)n2C2CC2)c1C,19 µM (active)
4,COc1cccc2sc(Nc3nc(C)c(C(C)=O)s3)nc12,6.75 µM (active)
5,CCN(CC)S(=O)(=O)c1ccc(NC(=O)CN(c2cccc(F)c2)S(C)(=O)=O)cc1,inactive
6,COc1ccc(N2CCN(S(=O)(=O)c3ccc4c(c3)N(C(C)=O)CCO4)CC2)cc1,inactive
7,c1ccc(CSCCc2ccncc2)cc1,inactive
8,CCc1cc2c(cc(C(=O)OC)n2Cc2nc(-c3ccc(C)cc3)oc2C)s1,inactive
9,Cc1cc2cc3c(N)[nH]nc3nc2cc1C,4.78 µM (active)
10,O=C(CCN1c2ccccc2Sc2ccccc21)Nc1ccccc1,inactive
11,O=C1Nc2cc(C(=O)N3CCC(N4CCCCC4)CC3)ccc2S/C1=C\c1ccccc1,inactive
12,O=C(O)c1cccc(NC(=S)N/N=C/c2c[nH]c3ccccc23)c1,0.757 µM (active)
13,COc1ccc(-c2cn3c(n2)sc2cc(C(=O)Nc4ccccc4F)ccc23)cc1,inactive
14,CCOC(=O)c1c(C)[nH]c(C(=O)OCC(=O)N2CCCC2=O)c1C,12 µM (active)
15,COc1ccc(S(=O)(=O)n2cnc3ccccc32)c(C)c1,inactive
16,CCC(CC)c1nn2cc(-c3ccccc3)nc2s1,0.269 µM (active)
17,Cc1ccc(C)c2c1cc(C)c1nnc(SCC(=O)Nc3cccc(C(=O)O)c3)n12,inactive
18,CC1CCN(C(=O)Cn2c(=O)n(-c3ccc(Cl)cc3)c(=O)c3c4c(sc32)CCC4)CC1,inactive
19,CCCCc1nn2c(=O)cc(COC(=O)c3ccc(NC(=O)c4ccccc4C)cc3)nc2s1,inactive
20,CCOc1ccc(CC(=O)Nc2ccc(S(=O)(=O)Nc3cc(C)on3)cc2)cc1OCC,inactive
21,COc1ccc(C[C@H](C(=O)O)N2C(=O)c3ccc(C(=O)O)cc3C2=O)cc1,inactive
22,Cc1cccc(NS(=O)(=O)c2ccc(-c3cnc(C4CC4)o3)cc2)c1,inactive

row,Compound,Potency
1,COc1ccc(Cl)cc1S(=O)(=O)N1CCC(c2ccncc2)CC1,inactive
2,COc1cccc(NC(=O)CN2CCN(c3nc(-c4cccc(OC)c4)cs3)CC2)c1,inactive
3,O=C(c1ccc(Cl)nc1)N1CCN(S(=O)(=O)c2ccc3c(c2)OCCO3)CC1,inactive
4,Cc1ccc2oc(=O)c3cnn(CC(=O)N4CCN(c5cccc(Cl)c5)CC4)c3c2c1,inactive
5,CN1C(=O)c2ccc(NC(=O)C3CCCCC3)cc2C1=O,inactive
6,Cc1cccc(Cn2c(CN3CCC(C(=O)NCc4ccccc4Cl)CC3)cc3ccccc32)c1,inactive
7,CCOc1ccc(C(=O)Nc2ccc(S(=O)(=O)Nc3cc(C)on3)cc2)cc1,16.9 µM (active)
8,Cc1cc(CN(C)C(=O)c2cc(COc3ccc(C)c(C)c3)on2)n[nH]1,2.39 µM (active)
9,O=C1/C(=C/c2cccs2)CCc2ccccc21,0.757 µM (active)
10,CCC(C)Nc1oc(-c2ccc(COc3ccc(Cl)cc3)o2)nc1C#N (centres undefined),inactive
11,S=c1[nH]nc(-c2cccs2)n1/N=C/c1cn(-c2ccccc2)nc1-c1ccc(Cl)cc1,inactive
12,CCCc1cc(=O)n2[nH]c(C)c(-c3ccc(Cl)cc3)c2n1,inactive
13,Cc1c(/C=N/N2C(=O)C3C4C=CC(C4)C3C2=O)c2ccccc2n1C (centres undefined),inactive
14,COc1cc(NS(=O)(=O)c2ccc3c(c2)OCC(C(=O)N2CCCC2)O3)cc(OC)c1 (centres undefined),inactive
15,O=C(CSCc1cnn(-c2ccccc2)c1-n1cccc1)NCc1ccccc1Br,inactive
16,CCCN1C(=O)C(Cc2nc3ccccc3c(=O)n2-c2ccccc2)c2cc(C)ccc21 (centres undefined),inactive
17,Cc1ccc(OCC(=O)Nn2cnc3ccccc32)cc1,inactive
18,Cc1ccc(-c2cn3cc(C)ccc3n2)cc1,0.107 µM (active)
19,COc1ccc(-c2nn(-c3ccccc3)cc2/C=C\C(=O)N2CCOCC2)cc1[N+](=O)[O-],inactive
20,Cc1ccc(/C=C2\SC(=S)N(CCC(=O)Nc3ccc(O)cc3)C2=O)cc1,inactive
21,Cc1cccc(NC(=O)Cn2nc(-c3ccc(Cl)cc3)c3ccccc3c2=O)c1,inactive
22,O=C(COC(=O)c1cccs1)NCc1cccs1,inactive

row,Compound,Potency
1,Cc1ccc(OCc2nc3ccccc3n2C)cc1,3.01 µM (active)
2,CN(CC(=O)Nc1ccc(Cl)cc1)C(=O)c1ccc(COc2ccccc2)cc1,inactive
3,Cc1ccc(C(=O)COC(=O)c2cccc(N3C(=O)c4c(C)nc5ccccc5c4C3=O)c2)cc1C,2.69 µM (active)
4,Cc1ccc2[nH]c3c(=O)n(CC(=O)NC(C)C)ncc3c2c1,inactive
5,Cc1ccc(CN2CC(C(=O)NNC(=O)Cn3ccc(C(F)(F)F)n3)CC2=O)cc1 (centres undefined),inactive
6,Cc1cccc(NC(=O)CSc2nc3c(c(=O)[nH]2)CCC3)c1C,inactive
7,S=C(NNC(=S)NC1CC2C=CC1C2)NC1CC2C=CC1C2 (centres undefined),inactive
8,Cc1nn(C)cc1S(=O)(=O)N1CCN(c2ccc(F)cc2)CC1,inactive
9,O=C(CN1CCCCCC1)NCCN1C(=O)S/C(=C\c2ccccc2Cl)C1=O,inactive
10,Cn1c(CNC(=O)c2ccccc2F)nnc1SCc1ccc(F)cc1,inactive
11,O=S(=O)(NCCc1nnc2ccc(SCc3ccc(Cl)cc3Cl)nn12)c1ccccc1,inactive
12,O=C1NNC(c2ccccc2)=N/C1=C\c1ccc(Cl)cc1,inactive
13,COc1ccc(C(=O)c2oc3ccccc3c2NC(=O)COc2cccc(C)c2)cc1,inactive
14,Cc1nc2c(-c3ccccc3)c(C)[nH]n2c(=O)c1Cl,inactive
15,CN1CCC(N(C)S(=O)(=O)c2ccc(NC(=O)c3cccc(C#N)c3)cc2)CC1,inactive
16,Cc1ccc(Cl)cc1N1CCN(C(=O)c2cn(C)c3ccc(S(=O)(=O)N(C)C4CCCCC4)cc3c2=O)CC1,inactive
17,COc1ccc2oc(=O)c(C(=O)N3CCCc4ccccc43)cc2c1,inactive
18,CCOc1cc(/C=C/C(=O)OCC(=O)NCCN2C(=O)CSC2=O)ccc1OCC(C)C,inactive
19,N#C/C(=C(/O)COC(=O)COc1ccc(Cl)cc1)c1nc2ccccc2[nH]1,inactive
20,Cc1ccccc1OCc1nnc(SCC(=O)N2c3ccccc3Sc3ccc(Cl)cc32)o1,inactive
